Screening results as filed in PubChem BioAssay.
HTR5A inv ag – HTR5A inverse agonists in luminescence cell assay, primary screen, counter-screen for OPRM1-OPRD1 heterodimer inverse agonist project, full-deck HTS; 5-hydroxytryptamine receptor 5A (Homo sapiens), P47898; HTR5A cell line, inverse agonism; inhibition, % at 9.3 µM; actives 0.083% (n = 340,000); AID 504634, 2011; in the data active = inhibition mostly above about 23%, no sharp cut-off; inactive = mostly below about 18%;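 note: 0% = cells with DMSO and 100% = no-cell wells with DMSO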
OPRM1-OPRD1 inv – inverse agonists of MOR-DOR heterodimerization, primary screen, cell-based, luminescence | Mu-type opioid receptor (Homo sapiens) + Delta-type opioid receptor (Homo sapiens), … | cell-based MOR-DOR heterodimer luminescence, inverse agonism | inhibition, % at 9.3 µM | actives 0.21% (n = 340,000) | AID 504357, 2011; in the data active = inhibition above about 22%, passing the limit was not always enough;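 note: 0% = cells with DMSO and 100% = wells without cells with DMSO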
OPRM1-OPRD1 ag – agonists of OPRM1-OPRD1 heterodimerization, primary screen, cell-based, luminescence | cells | activation, % at 9.3 µM | actives 0.3% (n = 340,000); in the data active = activation above about 18%;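 note: 0% = vehicle-treated cells and 100% = reference agonist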
HTR5A ag – HTR5A agonists in luminescence cell assay, primary screen, counter-screen for OPRM1-OPRD1 heterodimer agonist project, full-deck HTS | activation, % at 9.3 µM | cell-based | 5-hydroxytryptamine receptor 5A (Homo sapiens), P47898 | actives 0.61% (n = 340,000); in the data active = activation mostly above about 9.5%, no sharp cut-off; inactive = mostly below about 7.6%;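 note: 0% = cells with vehicle only and 100% = reference agonist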
* hit, by the source's call. Compounds with a hit are over-represented: about 1.1% of the library has one in this group of screens.

SMILES	HTR5A inv ag	OPRM1-OPRD1 inv	OPRM1-OPRD1 ag	HTR5A ag
N/C(=N\OC(=O)/C=C/c1ccc(Br)cc1)c1ccccn1	-3	-13	2	10*
Cc1ccc(Cl)cc1N1CCN(C(=O)C(C)n2ncn3cccc3c2=O)CC1 (stereo unspecified)	8	7	-1	-4
O=C(Cc1cccs1)N1CCN(S(=O)(=O)c2cccc([N+](=O)[O-])c2)CC1	10	6	-1	-1
Cc1ccc(S(=O)(=O)N2CCN(C(=O)c3ccco3)CC2)c(C)c1	-40	14	-3	10*
Cc1cc(C)n2nc(NCc3cccc(Br)c3)nc2n1	-36	-3	1	12*
Cc1ccc(OCC(O)Cn2c(=N)n(Cc3ccccc3)c3ccccc32)cc1 (stereo unspecified)	4	-13	3	12*
Cc1cc(N2CCN(c3ccccc3)CC2)nc(NCc2ccccc2)n1	-4	11	-2	-3
COC1=C(c2ccccc2)C(=O)c2ccccc2C1=O	36	-57	8	-3
C=C[C@H](CC(C)C)N(Cc1ccccc1)S(=O)(=O)N(Cc1ccccc1)[C@@H](C=C)CC(C)C	32*	42*	-8	0
CC[N+]1(C)CCC(O)(/C=C/c2ccccc2)C(C(=O)/C=C/c2ccccc2)C1 (stereo unspecified)	-5	31	-7	1
N#Cc1c(-c2ccccc2)cc(-c2ccccc2)nc1SCc1nnc(-c2ccccc2)o1	3	-6	1	13*
CCN(C(=O)c1cn(C)c(=O)c2ccccc12)c1ccccc1F	-11	2	0	3
CC(=O)Cn1ncc(N(C)Cc2ccccc2)c(Cl)c1=O	-6	15	-3	1
COc1ccc(CN(CCC(c2ccccc2)c2ccc(OC(C)C)cc2)C(=O)CCl)cc1OC (stereo unspecified)	-62	-454	82*	52*
O=C(N/C(=C\c1ccccc1)C(=O)N1CCCCC1)c1ccc(Br)o1	-9	2	0	-2
Cc1ccc2sc(C)cc(=O)c2c1	-9	9	-2	2
CCc1ccc(S(=O)(=O)c2nnn3c2nc(NCCNC(C)=O)c2ccccc23)cc1	-27	-14	2	11*
CC(C)CSc1nc2c(c(=O)[nH]c(=O)n2C)n1CC(O)COc1cccc2ccccc12 (stereo unspecified)	-29	-32	6	13*
Cc1cccc(NC(=O)c2cc(C)nc3ccccc23)c1	-50	7	-1	14*
Cc1ccc(S(=O)(=O)Nc2ccc(NC(=O)Nc3cccc(C(F)(F)F)c3)cc2)cc1	-8	-144	28*	21*
CN(C)S(=O)(=O)c1ccc(-c2csc(N/N=C/c3ccco3)n2)cc1	16	-64	12	6
CCOc1cc(N2CCOCC2)c(OCC)cc1NC(=O)COc1ncnc2ccccc12	-8	7	-2	-5
Cc1cc(Cl)ccc1Oc1ncc(CN2CCN(c3ccccc3)CC2)s1	-23	-6	1	3
CC(C)(C)OC(=O)C[C@@H]1C/C=C\C[C@@H](CC(=O)N(CCO)Cc2ccccc2)C(=O)NC[C@H](c2ccccc2)OC1=O	24	4	-1	12*
COc1ccccc1NC(=O)Cc1csc(NC(=S)Nc2ccccc2)n1	-1	26	-6	1
SMILES	HTR5A inv ag	OPRM1-OPRD1 inv	OPRM1-OPRD1 ag	HTR5A ag
CNC[C@@H](CC1CCCCC1)NC[C@H](CC(C)C)NCCc1cccc(C(F)(F)F)c1	-14	-140	25*	13*
C=CC(=O)Nc1cccc(Nc2nc(N[C@H]3CC[C@H](N(C)C)CC3)nc3c2ncn3C(C)C)c1	7	-196	36*	-3
N/C(CC(=O)Nc1ccc(F)c(Cl)c1)=N\OC(=O)c1cccs1	-3	-64	13	13*
CSc1ccccc1NC(=O)CN(C)C(=O)COc1cccc2cccnc12	-44	-4	1	16
Clc1ccc(/C=C/c2nc3ccccc3[nH]2)c(Cl)c1	-17	-33	7	13*
CCOC(=O)C(=CNc1ccc(NC2=NCC(C)S2)cc1)C(=O)OCC (stereo unspecified)	-26	-18	4	9.8*
O=C(COC(=O)CC1CCCC1)Nc1ccccc1[N+](=O)[O-]	-26	-35	9	9
CCOc1ccc(-c2nonc2NC(=O)c2ccco2)cc1OCC	-5	-6	1	13*
O=C(c1cc(S(=O)(=O)N2CCCCC2)ccc1Cl)N1CCOCC1	-10	-1	0	-2
CC(NC(=O)COc1ccc(S(=O)(=O)N2CCOCC2)cc1)c1ccccc1 (stereo unspecified)	-1	15	-4	0
O=c1[nH]c(NCCO)nnc1Cc1ccccc1	-28	17	-3	-4
Nc1ccc(N(CCO)CCO)cc1	-34	-17	4	12*
CC1=NN(c2ccccc2)C(=O)/C1=C/C=C/C=C/N(C)C	22*	33*	-6	-8
COc1ccc(/C=C/C(=O)NC2CCN(Cc3ccccc3)CC2)cc1OC	-1	-3	1	0
CCCCc1ccc(NC(=S)N2CCN(C)CC2)cc1	1	11	-2	0
COc1ccc2nc(NCCCNC(=O)c3cc(OC)c(OC)c(OC)c3)c(C#N)cc2c1	-4	0	0	14*
O=CC1=C(c2ccccc2)Oc2ccccc2O1	-42	-29	6	11*
CCCCc1cc(=O)oc2cc(C)cc(OC(C)C(=O)NCc3cccnc3)c12 (stereo unspecified)	24	7	-1	1
O=C(Nc1ccc(N2CCN(C(=O)c3ccc(Cl)cc3)CC2)cc1)c1ccc(Br)o1	8	5	-1	-3
CCN(CC(=O)Nc1ccc(N2CCOCC2)cc1)C(=O)COc1ccccc1OC	2	9	-1	-1
CCN(C(=O)c1cccs1)c1nc(-c2ccc(OC)cc2)cs1	10	9	-2	-4
CCN(CC)c1ccc(NC(=O)Nc2cccc(C(C)=O)c2)cc1	-34	-4	1	13*
CCN(c1cccc(C)c1)S(=O)(=O)c1c(C)[nH]c(C)c1C(=O)N1CCCCC1	-7	16	-3	2
O=C(Nc1ccccn1)c1ccc2ccccc2n1	-11	13	-3	8.9*
Nc1nc(CSC(=S)N2CCOCC2)nc(Nc2ccc(F)cc2)n1	-16	13	-2	1
O=C(CNC(=O)c1ccccc1Br)N/N=C/c1cc(Br)ccc1O	-7	6	-1	3
Cc1c(O)ccc2c(CN(C)Cc3ccccc3)cc(=O)oc12	19	-18	3	-3
CC1CN(N=Cc2ccc([N+](=O)[O-])o2)C(=N)O1 (stereo unspecified)	-32	-11	2	8.2*
